In PubChem BioAssay (Tox21) one finds Potency, outcome and activity change, negative = cytotoxicity data, which are given here for 37 compounds.

Each structure is given as a SMILES string. Records with an inconclusive call do not appear. Entries that show only a call come without a potency. Unmarked numbers belong to inactive results. Activity calls are given as the source filed them. Calls follow the shape of the full dose curve.

One assay deals with Thyrotropin receptor (Homo sapiens) (UniProt P16473). The assay is described as follows: qHTS assay to identify small molecule agonists of the thyroid stimulating hormone receptor (TSHR) signaling pathway (AID 1224843). Also: nearly all actives have a fitted effect of over 45% in size. Also: potency is read from the fitted curve at half-maximal effect. Conditions: TSHR-HEK293 cells, cAMP HTRF, agonist mode, 30 min; series mostly up to 92.4 µM. The method, boiled down: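 TSHR-expressing HEK293 cells (800 per well) were exposed to compounds for 30 min at room temperature. cAMP was then detected by HTRF competition with cAMP-d2 and anti-cAMP cryptate, read after 1 h at room temperature. Fifteen concentrations, triplicate.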
Chain of Thyrotropin receptor (Homo sapiens) (P16473 whole entry, looked up): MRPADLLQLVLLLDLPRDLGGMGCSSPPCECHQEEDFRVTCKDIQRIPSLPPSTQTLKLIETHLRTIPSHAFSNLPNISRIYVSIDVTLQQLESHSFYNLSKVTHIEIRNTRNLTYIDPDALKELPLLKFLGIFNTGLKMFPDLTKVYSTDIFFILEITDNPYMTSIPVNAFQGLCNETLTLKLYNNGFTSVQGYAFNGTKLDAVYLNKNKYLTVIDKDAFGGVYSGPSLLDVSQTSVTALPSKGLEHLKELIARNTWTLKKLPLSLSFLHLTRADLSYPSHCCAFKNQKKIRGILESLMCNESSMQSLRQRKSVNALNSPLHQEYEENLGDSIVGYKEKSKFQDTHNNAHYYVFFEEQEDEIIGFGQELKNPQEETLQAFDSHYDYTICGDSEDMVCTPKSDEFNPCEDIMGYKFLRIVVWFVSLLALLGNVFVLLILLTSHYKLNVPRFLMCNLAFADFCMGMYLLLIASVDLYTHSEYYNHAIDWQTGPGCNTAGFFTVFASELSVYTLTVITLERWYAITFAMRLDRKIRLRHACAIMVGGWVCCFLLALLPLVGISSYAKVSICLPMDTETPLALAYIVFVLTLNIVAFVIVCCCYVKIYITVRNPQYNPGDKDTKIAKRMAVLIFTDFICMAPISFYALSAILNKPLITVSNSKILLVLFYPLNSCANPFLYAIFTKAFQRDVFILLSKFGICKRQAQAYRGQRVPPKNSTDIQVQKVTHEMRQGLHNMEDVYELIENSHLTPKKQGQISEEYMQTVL
`O=P(O)(O)OP(=O)(O)O`: the Potency entry was “inactive”. `CC(C)NCC(O)COc1cccc2[nH]ccc12` (centres undefined): the Potency entry is “inactive”. On to `CC(C(=O)O)c1ccc2c(c1)CC(=O)c1ccccc1S2` (centres undefined), for which the Potency result was “inactive”. For the compound `O=C(O)CCSSCCC(=O)O`, the Potency result is “inactive”.

On to `CCCN1C[C@H](CSC)C[C@@H]2c3cccc4[nH]cc(c34)C[C@H]21`, for which the Potency result was “inactive”. `COC(=O)[C@@H]1[C@H]2C[C@H]3c4[nH]c5ccccc5c4CCN3C[C@@H]2CC[C@@H]1O`: the Potency entry is “inactive”. Regarding `Oc1cn2c(n1)Nc1ccc(Cl)c(Cl)c1C2`, the Potency was 730 nM (active). As to `CC1(CO)CN(c2ccccc2)NC1=O` (centres undefined), the Potency result is “inactive”. As for `COc1ccc2c(c1)C(=O)N(CCc1ccc(S(=O)(=O)NC(=O)NC3CCCCC3)cc1)C(=O)C2(C)C`, the Potency result is “inactive”. Take `CN(CCOc1ccc(NS(C)(=O)=O)cc1)CCc1ccc(NS(C)(=O)=O)cc1`: the Potency result is “inactive”. On to `O=C(NCCc1c[nH]c2ccccc12)c1cccnc1`, for which the Potency entry is “inactive”. Turning to `CCN1CCc2nc(N)oc2CC1`, the Potency entry is “inactive”. Still for that read-out and setting: for `CC(C)=O` the value was “inactive”. For `CCN(CC)CC(=O)Nc1c(C)cccc1C`, the Potency result is “inactive”. Turning to `O=C(O)c1cc(Br)c(O)c(Br)c1`, the Potency result was “inactive”. On to `CCCCCCOc1ccccc1C(N)=O`, for which the Potency entry was “inactive”. As for `Brc1ccc(-c2ccccc2)cc1`, the Potency result is “inactive”. For `CCOc1cc([N+](=O)[O-])c(OCC)cc1N1CCOCC1`, the Potency result was “inactive”. As to `CC(C)C(=O)OCc1cccc(OC(=O)[C@@H]2N3C(=O)[C@@H](NC(=O)Cc4ccccc4)[C@H]3SC2(C)C)c1`, the Potency result was “inactive”. On to `c1ccc2c(c1)ccc1c3ccccc3ccc21`, for which the Potency result was “inactive”. For the compound `C=COCCOCCOCCOC=C`, the Potency result was “inactive”.

Consider `CCCCNc1ccc(C(=O)OCCN(C)C)cc1`, for which the Potency entry was “inactive”. For the compound `CCCC/C=C/C=C\C=O`, the Potency result was “inactive”.

As to `CCCCCCN`, the Potency entry is “inactive”. On to `O=C1CCCC(=O)O1`, for which the Potency entry is “inactive”. With `Cc1cc(C(C)(C)C)c(O)c(C)c1CC1=NCCN1`, the Potency entry was “inactive”. Regarding `Nc1nnc(-c2cccc(Cl)c2Cl)c(N)n1`, the Potency result is “inactive”.

Consider `CCOC(=O)c1ccc(OC(=O)CCCCCN=C(N)N)cc1`, for which the Potency result was “inactive”. On the same count and under the same terms, for `CC1=C(C(=O)O)N2C(=O)[C@@H](NC(=O)[C@H](N)c3ccc(O)cc3)[C@H]2SC1` the value was “inactive”; for `Cc1cc2cc3c(C)cc(=O)oc3c(C)c2o1`, “inactive”. As to `CC(C)(C)c1cc(CCC(=O)NN)cc(C(C)(C)C)c1O`, the Potency entry is “inactive”.

Turning to `CCCCCCCCSCC`, the Potency result was “inactive”. `CC(C)NCC(O)COc1ccc(COCCOC(C)C)cc1` (centres undefined): the Potency entry was “inactive”. On to `O=Cc1ccc(Cl)c(Cl)c1`, for which the Potency entry is “inactive”. As to `CCOC(=O)c1ncn2c1CN(C)C(=O)c1cc(F)ccc1-2`, the Potency entry is “inactive”.

`Cc1cc(NC(=O)C2=C(O)c3ccccc3S(=O)(=O)N2C)no1`: the Potency result was “inactive”.

Test system in another assay: not listed separately
The assay is described as follows: qHTS assay to identify small molecule agonists of the hypoxia (HIF-1) signaling pathway - cell viability counter screen (AID 1224844). Also: nearly all actives have a fitted effect of over 50% in size. The conditions noted are these: HRE-bla ME-180 viability, CellTiter-Glo luminescence, 17 h; series mostly up to 76.8 µM. In short, it runs like this: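 HRE-bla ME-180 cells, 2,000/well in 0.5% dialyzed FBS medium, treated 17 h at 37C with compounds. Viability read in the same wells as the bla reporter, by CellTiter-Glo luminescence after 30 min at room temperature.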
Background: qHTS replaces the single test concentration by a dilution series.
As to `O=P(O)(O)OP(=O)(O)O`, the compound was called inactive.

Turning to `CC(C)NCC(O)COc1cccc2[nH]ccc12` (centres undefined), the outcome was inactive. As for `CC(C(=O)O)c1ccc2c(c1)CC(=O)c1ccccc1S2` (centres undefined), the compound was called inactive.

On to `O=C(O)CCSSCCC(=O)O`, for which the compound was classed as inactive.

`CCCN1C[C@H](CSC)C[C@@H]2c3cccc4[nH]cc(c34)C[C@H]21`: the compound was classed as inactive.

For the compound `COC(=O)[C@@H]1[C@H]2C[C@H]3c4[nH]c5ccccc5c4CCN3C[C@@H]2CC[C@@H]1O`, the compound was called inactive.

Regarding `Oc1cn2c(n1)Nc1ccc(Cl)c(Cl)c1C2`, the activity change, negative = cytotoxicity was -1.47% [at 15.8 µM]. Turning to `CC1(CO)CN(c2ccccc2)NC1=O` (centres undefined), the outcome was inactive. Same read-out and setting: for `CN(CCOc1ccc(NS(C)(=O)=O)cc1)CCc1ccc(NS(C)(=O)=O)cc1` the value was “inactive”; for `O=C(NCCc1c[nH]c2ccccc12)c1cccnc1`, “inactive”.

In the case of `CCN1CCc2nc(N)oc2CC1`, the result was inactive. In the case of `C=C(C)C(=O)OCc1ccccc1`, the call was inactive. Take `CC(C)=O`: the outcome was inactive. As to `CCN(CC)CC(=O)Nc1c(C)cccc1C`, the compound was classed as inactive. For the compound `O=C(O)c1cc(Br)c(O)c(Br)c1`, the result was inactive. On to `Brc1ccc(-c2ccccc2)cc1`, for which the compound was called inactive. The same measure, in the same setting: for `CCOc1cc([N+](=O)[O-])c(OCC)cc1N1CCOCC1` the value was “inactive”; for `CC(C)C(=O)OCc1cccc(OC(=O)[C@@H]2N3C(=O)[C@@H](NC(=O)Cc4ccccc4)[C@H]3SC2(C)C)c1`, “inactive”.

Consider `c1ccc2c(c1)ccc1c3ccccc3ccc21`, for which the call was inactive. As to `C=COCCOCCOCCOC=C`, the compound was classed as inactive. Take `CCCCCCN`: the result was inactive. Take `O=C1CCCC(=O)O1`: the call was inactive. With `Cc1cc(C(C)(C)C)c(O)c(C)c1CC1=NCCN1`, the compound was called inactive. As to `Nc1nnc(-c2cccc(Cl)c2Cl)c(N)n1`, the compound was called inactive. As to `CCOC(=O)c1ccc(OC(=O)CCCCCN=C(N)N)cc1`, the compound was called inactive. `CC1=C(C(=O)O)N2C(=O)[C@@H](NC(=O)[C@H](N)c3ccc(O)cc3)[C@H]2SC1`: the outcome was inactive. As to `Cc1cc2cc3c(C)cc(=O)oc3c(C)c2o1`, the result was inactive. As for `CC(C)(C)c1cc(CCC(=O)NN)cc(C(C)(C)C)c1O`, the outcome was inactive. With `CCCCCCCCSCC`, the outcome was inactive.

Take `CC(C)NCC(O)COc1ccc(COCCOC(C)C)cc1` (centres undefined): the call was inactive.

As for `O=Cc1ccc(Cl)c(Cl)c1`, the outcome was inactive.

Take `CCOC(=O)c1ncn2c1CN(C)C(=O)c1cc(F)ccc1-2`: the compound was called inactive.

On to `Cc1cc(NC(=O)C2=C(O)c3ccccc3S(=O)(=O)N2C)no1`, for which the result was inactive.
